Screen size: about 320,000 compounds; about 7,600 (2.4%) were called active. Not shown: some 3% with an inconclusive outcome. The call rests on the fitted dose curve; in most records, active means well fitted activation curve with a large enough effect; inconclusive means small, poorly fitted or top-dose-only effect; inactive means no such curve, though single readings can be large or run the other way. What follows is part of a selection rich in actives, with near analogues and random picks from the rest. Where a call stands in place of a potency, no number is given.
Potency means the concentration at half of the fitted maximal effect.

The assay can be described thus: qHTS Assay for NPC1 Promoter Activators. Further: nearly all actives have a fitted effect of over 60% in size. To be noted: Huh7 NPC1 promoter luciferase reporter, 24 h; series mostly up to 9.22 µM. From the text:
NIH Chemical Genomics Center [NCGC] NIH Molecular Libraries Probe Production centers Network [MLPCN] MLPCN Grant: MH089375-01A1 Assay Submitter (PI): Yiannis A. Ioannou NCGC Assay Overview: Niemann Pick Type C (NPC) is a rare neurodegenerative lipidosis that is characterized by lipid storage in the endosomal/lysosomal system. Treatment modalities for this devastating disease are currently non-existent due to the severe obstacles associated with accessing the central nervous system with proteins or genes. The majority of mutations causing NPC disease are missense mutations that are distributed throughout the length of the NPC1 protein, with the most prevalent being the I1061T allele. Although NPC1 mutant proteins may be functional, they are typically trapped in the ER due to misfolding. […] We have developed and optimized a cell based luciferase reporter assay in 1536 well format for the identification of up-regulators of the mutant NPC1 promoter.
The NPC1 promoter is cloned in front of the luciferase reporter gene, therefore NPC promoter activation results in luciferase expression. Frozen stock of the NPC1 promoter transfected Huh7 cells were obtained from the laboratory of Dr. Yiannis Ioannou (The Mount Sinai School of Medicine, New York, NY). Cells were propagated and maintained at NCGC in medium containing RPMI-1640 supplemented with 10% FBS, 2mM L-glutamine, and 50ug/ml penicillin/streptomycin. Cells were harvested in and plated for assays in OP-MEM I reduced-serum medium supplemented with 10% FBS. The Amplite luciferase reporter gene assay kit was purchased from ABD Bioquest and prepared/stored according to manufacturers recommendations. qHTS Assay Setup: 1.#Dispensed 5ul of Huh7 cells stably expressing NPC1-luciferase at a density of 1500 cells per well 1536-well plates. 2.#Incubate cells at 37C, 5% CO2, and 95% humidity for 2 hours. 3.#Transferred 23nl per well of compound in DMSO solution. 4.#Incubated at 37C, 5% CO2, and 95% humidity for 24 hours. 5.#Dispensed 3ul per well of Amplite reagent(ABD Bioquest) per well. 6.#Incubate at ambient for 10 minutes. 7.#Read using the luminescence protocol on the ViewLux plate reader (Perkin Elmer).
(In general: qHTS replaces the single test concentration by a dilution series.)
For `CC(C(=O)NC1CCCC1)N1CCN(S(=O)(=O)c2ccccc2Cl)CC1` (configuration not stated), the Potency result is “inactive”. On to `CC(C)CNC(=O)C(=O)Nc1ccc(N(C)C)cc1`, for which the Potency is 3980 nM (active). With `O=C(COC(=O)Cn1[nH]c(=O)c2ccccc2c1=O)Nc1ncc(Cl)cc1Cl` the entry was “inactive”.

With `O=C(NCc1ccc2c(c1)OCO2)c1ccc(Cl)s1`, the Potency entry was “inactive”. With `CN1CCN(c2ccc(NC(=O)c3ccccc3)cc2)CC1`, the Potency is 2510 nM (active). For the compound `O=C(CSc1ncnc2c1nnn2Cc1ccc(F)cc1)NC1CCCC1`, the Potency result was “inactive”. Consider `CCOC(=O)C1CCCN(S(=O)(=O)c2ccc3c(c2)C(C)(C)C(=O)N3C)C1` (configuration not stated), for which the Potency result is “inactive”. Consider `Cc1nn(Cc2ccccc2)c(C)c1CNC(=O)c1ccc(F)c(S(=O)(=O)N2CCOCC2)c1`, for which the Potency entry is “inactive”. `CCc1sc(C(=O)N2CCN(CC(=O)Nc3cccc(F)c3)CC2)cc1C`: the Potency entry was “inactive”. Take `CNC(=S)N/N=C/c1ccc(N2CCOCC2)s1`: the Potency entry was “inactive”. `CCOc1ccc(C(=O)Nc2nccs2)cc1[N+](=O)[O-]`: the Potency entry is “inactive”. Consider `O=C(NCCCN1CCOCC1)c1cc(-c2cccc(O)c2)on1`, for which the Potency result is “inactive”. Turning to `Cc1ccccc1-c1n[nH]c(=S)n1C`, the Potency result was “inactive”. For `COc1ccc2[nH]cc(CCN3C(=O)c4ccc(C(=O)O)cc4C3=O)c2c1`, the Potency was 3550 nM (active). For the compound `O=C(CSc1ncnc2sccc12)N1CCN(C(=O)c2cccs2)CC1`, the Potency result was “inactive”. In the case of `Cc1cc(C)nc(N/N=C/c2c(C)oc3ccccc23)n1`, the Potency entry is “inactive”. `Cc1c(N=Nc2ccc(N(C)C)cc2)c(=O)n(-c2ccccc2)n1C`: the Potency was 3550 nM (active). Turning to `FC(F)Oc1ccccc1C1CC(c2ccc(Br)s2)Nc2ncnn21` (configuration not stated), the Potency entry was “inactive”. Consider `Cc1ccccc1OCC(=O)Nc1ccc2c(c1)ncn2C`, for which the Potency was 6310 nM (active). As to `CCCOC1CCCN(C(=O)c2cc(COc3cncc(Cl)c3)on2)C1` (configuration not stated), the Potency was 3980 nM (active). Turning to `CCOC(=O)c1ccc(NC(=O)C2CC(=O)N(c3ccc4c(c3)OCCO4)C2)cc1` (configuration not stated), the Potency entry is “inactive”.

For `CCNC(=O)c1cccc(NC(=O)C2CC(=O)N(CCc3ccccc3)C2)c1` (configuration not stated), the Potency entry is “inactive”.

With `CCC1(CC)NC(=O)N(CC(=O)OCC(=O)c2cc(C)c(C)cc2C)C1=O`, the Potency entry was “inactive”.

With `Cc1ccc(/C=N/NC(=O)c2cc3ccccc3cc2O)o1`, the Potency result is “inactive”. Turning to `N#Cc1ccc(C2N=C(c3ccccc3)NO2)cc1` (configuration not stated), the Potency was 1260 nM (active). For `O=C(Cn1c(-c2cncs2)nc2ccccc21)NC1CCCC1`, the Potency entry was “inactive”. With `COc1ccc(-c2[nH]nc(-c3ccccc3)c2-c2nc3ccccc3[nH]2)cc1`, the Potency result is “inactive”.

With `CCOC(=O)c1sc(NC(=O)COc2ncnc3ccccc23)c(C(=O)OCC)c1C`, the Potency entry is “inactive”. With `CCOC(=O)c1cn[nH]c1NC(=S)Nc1ccccc1` the figure was 2820 nM (active); with `O=C(Nc1nnc(SCc2ccc(Cl)cc2Cl)s1)C1COc2ccccc2O1` (configuration not stated), “inactive”; with `C/C(=N\Nc1ccc(S(N)(=O)=O)cc1[N+](=O)[O-])c1cccs1`, “inactive”.

For the compound `Cc1ccc(NC(=O)C2(N3CCC3=O)CCCCC2)cc1`, the Potency entry was “inactive”. Take `Nc1c(C(=O)NCc2ccccc2)sc2nc3c(cc12)C(=O)CCC3`: the Potency entry is “inactive”. Consider `COC(=O)c1c(NC(C)=O)sc(C(=O)Nc2ccccc2OC)c1C`, for which the Potency entry was “inactive”.

In the case of `C=CCC(NC(=O)Cc1ccccc1)C(=O)NCCC` (configuration not stated), the Potency result is “inactive”. Regarding `CC(C)c1ccc(NC(=O)Cn2ncc3ccccc32)cc1`, the Potency was 891 nM (active).

Regarding `O=C(Cn1nnc(-c2ccccc2)n1)NC(=O)NC1CCCC1`, the Potency result was “inactive”.

Turning to `COc1cccc(C(=O)NCCSc2ccc(Br)cc2)c1`, the Potency entry is “inactive”. With `O=C(COC(=O)c1cccc(Cl)c1)NC1CCCCCCC1`, the Potency entry is “inactive”. For `Cc1cc(C)nc(Nc2n[nH]c(-c3ccccc3N)n2)n1`, the Potency is 447 nM (active). With `CC1(C)CC(=O)C=C(c2ccc3ncccc3c2)C1` the entry was “inactive”. For `CCN(CC)S(=O)(=O)c1cc(C(=O)Nc2ccccn2)ccc1C`, the Potency was 2240 nM (active). Regarding `O=C(Nc1ccccc1N1CCOCC1)c1ccncc1`, the Potency entry was “inactive”.

For the compound `COC(=O)C1=CO[C@@H](O[C@@H]2O[C@H](CO)[C@@H](O)[C@H](O)[C@H]2O)C2C1C[C@H](O)[C@@H]2C` (some centres not stated), the Potency result is “inactive”. With `CN1CCN(c2ccc(NC(=O)c3ccc4c(c3)[nH]c(=O)n4Cc3ccc(F)cc3)cc2)CC1` the entry was “inactive”; with `O=C(O)c1ccc(N=NN2CCOCC2)cc1`, “inactive”. Take `CC1CCCN(C(=O)c2cc(-c3ccco3)nc3ccccc23)C1` (configuration not stated): the Potency result is “inactive”. Consider `COc1ccccc1-c1sc2ccccc2c1-c1ccc(C(C)=O)cc1`, for which the Potency result is “inactive”. `O=C(Nc1sc2c(c1C(=O)O)CCC2)c1ccccc1F`: the Potency result is “inactive”. With `Cc1ccc(N/N=C2\COC(C)(C)CC2=O)cc1` the figure was 2820 nM (active); with `CCCN(CC(=O)Nc1ccccc1C)C(=O)c1ccc2[nH]c3c(c2c1)CC(C)CC3` (configuration not stated), “inactive”; with `CN(C(=O)Cn1nnc(-c2ccc(F)cc2)n1)C1CCS(=O)(=O)C1` (configuration not stated), “inactive”.
